An excerpt weighted towards active compounds, which were near 6.5% of everything screened.
MARV entry inh: qHTS for inhibitors of binding or entry into cells for Marburg Virus. Marburg virus pseudotyped entry inhibition, cell reporter. Potency, µM (doses to about 37.8 µM), inactives show top-dose activity change, negative = inhibition, usual class: inhibitors. 1.8% of 300,000 active. AID 540276, 2011; calls by dose curve; tested in HEK293 cells; also: potency is read from the fitted curve at half-maximal effect
HCMV inh: qHTS Assay for inhibitors of the human cytomegalovirus (HCMV). HFF cells, HCMV-luciferase reporter, 72 h; active compounds read low. activity change, negative = inhibition, % at 57.5 µM. 4.5% of 410,000 active. AID 1259415, 2018; in the data active = activity change below about -60%; inconclusive = no clear call, values can overlap the other calls; inactive = above about -39%
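Cell-based, HFFs, 1000 cells/well, 16 h 37C; cpds in DMSO + HCMV-luc, MOI 1 PFU/cell; 72 h 37C; OneGlo luminescence after 5 min RT; norm. to buffer vs Salinomycin 10uM.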
Lassa entry inh: qHTS for Inhibitors of binding or entry into cells for Lassa Virus; Potency, µM (series often up to 37.9 µM), without a hit: at the highest dose activity change, negative = inhibition, usual class: inhibitors; AID 540256, 2011; 1.2% of 300,000 active; Lassa virus pseudotype entry inhibition, cell reporter; calls by dose curve; tested in HEK293 cells; also: potency is read from the fitted curve at half-maximal effect; nearly all actives have a fitted effect of over 50% in size
Vaccinia mCherry: qHTS for Stage-Specific Inhibitors of Vaccinia Orthopoxvirus: mCherry Reporter Primary qHTS; Potency, µM (titrated, usually from 36.5 µM), inactives show at the top dose activity change, negative = inhibition, hits mostly inhibitors; Vaccinia virus mCherry reporter infection, fluorescence; 0.63% of 310,000 active; calls by dose curve; tested in A549 cells; also: potency is read from the fitted curve at half-maximal effect; nearly all actives have a fitted effect of over 35% in size
FMDV antiviral: High Throughput Screening for Foot and Mouth Disease Virus Antivirals | FMDV antiviral cell-based qHTS | AID 1159524, 2015 | 1.2% of 410,000 active | Potency, µM (series often up to 57.9 µM), for the others: at the highest dose activity change, negative = inhibition, hits mostly inhibitors; calls by dose curve; tested in HEK293T cells; also: read-out not given here; potency is read from the fitted curve at half-maximal effect; nearly all actives have a fitted effect of over 45% in size
Vaccinia Venus: qHTS for Stage-Specific Inhibitors of Vaccinia Orthopoxvirus: Venus Reporter Primary qHTS; Vaccinia virus Venus reporter expression, fluorescence; 0.46% of 330,000 active; Potency, µM (doses to about 36.5 µM), without a hit: top-dose activity change, negative = inhibition, most hits filed as inhibitors; calls by dose curve; tested in A549 cells; also: potency is read from the fitted curve at half-maximal effect; nearly all actives have a fitted effect of over 30% in size
* hit, by the source's call; ! = not active in a repeat; [ ] = remark or other dose. % is scaled to controls: 0 for no effect and ±100 for the full control effect.

What do the screens show for `C/C(=N\NC(=O)c1ccc(Cl)cc1)c1ccc(N2CCOCC2)cc1`?
MARV entry inh: 1.8%; HCMV inh: 45.9; Lassa entry inh: 7.9%; Vaccinia mCherry: inactive; FMDV antiviral: 0.0%; Vaccinia Venus: -9.3%

Results for Cc1cccc(-n2c(O)c(C=Nc3ccccc3O)c3ccccc3c2=O)n1 ?
MARV entry inh: inconclusive; HCMV inh: -63.9*; Lassa entry inh: 16.8%; Vaccinia mCherry: -22.0%; FMDV antiviral: -20.9%; Vaccinia Venus: 5.5%

How did CCc1sc(C(=O)Nc2ncccc2O)cc1C do in these assays?
MARV entry inh: 6.31µM*; HCMV inh: inconclusive; Lassa entry inh: inconclusive; Vaccinia mCherry: -29.1%; FMDV antiviral: -53.6%; Vaccinia Venus: -25.1%

What do the screens show for `CC(C)C(=O)NC(c1ccc(N(C)C)cc1)c1ccc2cccnc2c1O` (centres undefined)?
Vaccinia mCherry: 3.98µM*; Vaccinia Venus: inconclusive

Results for Cc1ccc(S(=O)(=O)NC(CC(C)C)C(=O)NCC(c2ccco2)N2CCCCC2)cc1 (centres undefined) ?
FMDV antiviral: 10µM*

Results for CC[n+]1c(/C=C/C=C/N(C(C)=O)c2ccccc2)sc2cc(OC)ccc21 ?
MARV entry inh: inconclusive; HCMV inh: -66.0*; Lassa entry inh: inconclusive; Vaccinia mCherry: 178.7%; FMDV antiviral: inconclusive; Vaccinia Venus: inactive

Results for COc1ccc2c(c1O)-c1cccc3c1C(C2)N(C)CC3 (centres undefined) ?
MARV entry inh: 1µM*

What do the screens show for `CSc1ccc(/C=C/C(=O)Nc2ccccc2)cc1`?
MARV entry inh: 7.08µM*; HCMV inh: -13.5; Lassa entry inh: inconclusive; Vaccinia mCherry: -0.5%; FMDV antiviral: -57.0%; Vaccinia Venus: -12.2%

What do the screens show for `Cc1ccc(OCC(=O)NCCNC(=O)c2cccnc2)cc1C`?
MARV entry inh: 12.1%[46.1 µM]; HCMV inh: inconclusive; Lassa entry inh: 3.2%; Vaccinia mCherry: -20.3%; FMDV antiviral: 19.0%; Vaccinia Venus: -3.8%

Results for O=C(c1ccc(S(=O)(=O)NCC2CCCO2)cc1)N1CCN(c2cccc(Cl)c2)CC1 (centres undefined) ?
HCMV inh: -70.1*; FMDV antiviral: inconclusive

What do the screens show for `CCC1CN(CCNC(=O)c2ccc(N3CCOCC3)cc2)Cc2cc(OC)ccc2O1` (centres undefined)?
Vaccinia mCherry: -19.2%; FMDV antiviral: -4.9%; Vaccinia Venus: -10.7%

Results for COc1ccc2nc3cc(Cl)ccc3c(Nc3cc(C(C)C)c(O)cc3C)c2c1 ?
MARV entry inh: 11.2µM*; HCMV inh: inconclusive; Lassa entry inh: inconclusive; Vaccinia mCherry: inconclusive; FMDV antiviral: inconclusive; Vaccinia Venus: inconclusive

What do the screens show for `COc1ccc(Cl)cc1NC(=O)CNc1ccccc1N1CCOCC1`?
HCMV inh: -28.6; FMDV antiviral: -10.5%

Results for C[C@H]1CN([C@@H](C)CO)C(=O)CCCn2cc(nn2)CO[C@@H]1CN(C)C(=O)Nc1cccc(F)c1 ?
HCMV inh: -3.0; Vaccinia mCherry: -9.5%; FMDV antiviral: -8.7%; Vaccinia Venus: -11.9%

Results for CC(C)CNC(=O)c1c(N)n(Cc2ccc3c(c2)OCO3)c2nc3ccccc3nc12 ?
MARV entry inh: inconclusive; HCMV inh: -80.2*; Lassa entry inh: -4.3%; FMDV antiviral: -17.3%

What do the screens show for `Cc1cc2c(c(-c3ccc4nc(C)ccc4c3)c1)OC(CNC(=O)Cc1ccn(C)c1)C2` (centres undefined)?
Vaccinia mCherry: -24.6%; FMDV antiviral: 5.4%; Vaccinia Venus: -15.0%

What do the screens show for `CN(Cc1ccccc1)S(=O)(=O)c1ccc2[nH]c3c(c2c1)CCCCC3`?
HCMV inh: 19.6; Lassa entry inh: -24.8%[46.1 µM]; Vaccinia mCherry: -10.8%; FMDV antiviral: -9.4%; Vaccinia Venus: 1.5%

Results for CC(=O)c1cccc(NS(=O)(=O)c2cccc(S(=O)(=O)c3ccc(Br)cc3)c2)c1 ?
HCMV inh: inconclusive; Lassa entry inh: -25.4%[46.1 µM]; Vaccinia mCherry: -25.4%; FMDV antiviral: inconclusive; Vaccinia Venus: -12.8%

What do the screens show for `O=C(NC1C=CS(=O)(=O)C1)c1sc2ccccc2c1Cl` (centres undefined)?
MARV entry inh: 20.6µM*; HCMV inh: -84.3*; Lassa entry inh: inconclusive; Vaccinia mCherry: 10µM*; Vaccinia Venus: inconclusive

What do the screens show for `CCc1sc(C(=O)Nc2cc(Cl)ccc2N2CCCCC2)cc1C`?
MARV entry inh: 4.9%; HCMV inh: -62.8*; Lassa entry inh: 7.6%; Vaccinia mCherry: -0.7%; FMDV antiviral: -6.9%; Vaccinia Venus: 1.9%

How did CC(=O)N1CCC[C@H]1C(=O)NCC1Cc2cc(Cl)cc(-c3ccc4[nH]ccc4c3)c2O1 (some centres undefined) do in these assays?
Vaccinia mCherry: -18.5%; FMDV antiviral: 16.0%; Vaccinia Venus: -10.1%

Results for Cc1ccc(N/C=C/C(=O)c2cccs2)cc1C ?
MARV entry inh: inconclusive; HCMV inh: 47.4; Lassa entry inh: 10µM*; Vaccinia mCherry: -7.2%; FMDV antiviral: inconclusive; Vaccinia Venus: -14.1%

Results for Cc1ccc(NC(=O)CN2C(=O)S/C(=C\c3cc(C)n(C)c3C)C2=O)cc1 ?
MARV entry inh: 1.6%; HCMV inh: -17.7; Lassa entry inh: 8.3%; Vaccinia mCherry: inactive; Vaccinia Venus: 2.8%

How did CC(=O)c1c(C)nc2nc(-c3ccccc3)nn2c1C do in these assays?
MARV entry inh: inconclusive; HCMV inh: 108.8; Lassa entry inh: 28.1%[46.1 µM]; Vaccinia mCherry: -0.9%; FMDV antiviral: 71.6%; Vaccinia Venus: 1.0%

How did CC(C)C(=O)NC(c1ccco1)c1ccc2cccnc2c1O (centres undefined) do in these assays?
MARV entry inh: inconclusive; HCMV inh: -101.8*; Lassa entry inh: inconclusive; FMDV antiviral: -18.5%; Vaccinia Venus: inconclusive

What do the screens show for `COc1cccc(Nc2cc3c(cn2)cc(-c2cnn(C)c2)n3C)c1`?
HCMV inh: -15.5

Results for COC(=O)[C@@H]1CCCN1Cc1ccc2c(c1)CN(Cc1cccc(Cl)c1)CCO2 ?
Vaccinia mCherry: -9.6%; FMDV antiviral: -3.5%; Vaccinia Venus: -3.3%

How did Cc1cc(C)nc(S/C=C/C(=O)c2ccccc2F)n1 do in these assays?
MARV entry inh: inconclusive; HCMV inh: -28.1; Lassa entry inh: inconclusive; Vaccinia mCherry: inactive; FMDV antiviral: 8.91µM*; Vaccinia Venus: -11.7%
